High-throughput results as filed in PubChem.
A selection: hits, their analogues and other compounds. The true share with any hit is near 1.9%.
FPRL1 binder = human FPRL1 ligand, with FPR counter-screen; FPRL1-expressing cells, fluorescent ligand binding inhibition, flow cytometry; inhibition, % (test concentration not listed); 24,000 tested, 0.3% active;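 also: 0% = buffer alone and 100% = receptor blocker peptide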
FPR binder = binds the human formylpeptide receptor FPR; P21462; inhibition, % (concentration not given with the values); FPR-expressing cells, fluorescent ligand binding, flow cytometry; 24,000 tested, 0.74% active;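 also: 0% = buffer wells and 100% = receptor blocker peptide wells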
LNCaP diff act = LNCaP prostate cell differentiation activation; flow cytometry side scatter, 4 d; side scatter shift, % at 10 µM; 24,000 tested, 0.56% active;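 active = side scatter shift above 30%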;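 also: androgen-responsive LNCaP prostate cancer cells in charcoal-stripped serum medium; percent of cells past a gate set so DMSO wells show 10% shift; higher shift means more granular cells and more differentiation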
Jurkat autofluor = compound fluoresces in Jurkat cells, VLA-4 screen interference | fluorescence ratio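 (tested at 10 µM compound in the well)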 | AID 576 | compound autofluorescence, flow cytometry; active compounds read high; 1 = vehicle-only cell background | 24,000 tested, 0.61% active;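 active = fluorescence ratio above 2.44, which is 1 plus 3 SD of all ratios; inconclusive = signal too bright to measure linearly, ratio around 10 or more; inactive = fluorescence ratio below 2.44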;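 also: green fluorescence of cells measured with 488 nm excitation and 530 nm emission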
VLA-4 antagonist = blocks LDV-FITC ligand binding to Mn2+-activated human VLA-4 integrin; P13612; Jurkat cells, LDV-FITC binding with Mn2+, flow cytometry; 100% = Mn2+-driven binding gain fully reversed; inhibition, % at 10 µM (by protocol); 24,000 tested, 0.2% active; AID 529;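 active = inhibition above 50%; inconclusive = compound itself fluorescent, judged against control cell fluorescence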;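 also: 0% = Mn2+ stimulated cells lacking compound and 100% = ligand binding without Mn2+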
VLA-4 agonist = allosterically activates the human VLA-4 integrin; P13612; Jurkat cells, LDV-FITC binding, flow cytometry; activation, % at 10 µM (by protocol); 24,000 tested, under 10 active;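 active = fluorescent ligand binding to cells raised by more than 40% of the manganese-induced maximum; inconclusive = compound's own fluorescence above 85% of the ligand control signal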;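 also: 0% = ligand binding without compound and 100% = manganese-stimulated maximal binding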
* hit, by the source's call; ? = inconclusive; . = no result given. Rule as the data show it, unless noted: active = inhibition above about 30%; inconclusive = no clear call, values can overlap the other calls; inactive = below that.

SMILES	FPRL1 binder	FPR binder	LNCaP diff act	Jurkat autofluor	VLA-4 antagonist	VLA-4 agonist
COc1cccc(C2C(C(=O)c3cccs3)=C(O)C(=O)N2c2cc(C)on2)c1 (configuration not stated)	5	12	.	.	.	.
c1ccc2c(c1)nc(Nc1ccc3c(c1)OCO3)c1nnnn12	-10	-12	14	3.2*	?	?
O=C(c1ccco1)N1CCN(c2nc3ccccc3n3nnnc23)CC1	-6	-9	6	9.4*	?	?
O=C(NC1CCCCC1)c1sc(=S)n2c1[nH]c(=O)c1ccccc12	-3	62*	6	1.3	?	?
COc1cccc2c1C(=O)c1c(O)c3c(c(O)c1C2=O)C[C@@](O)(C(C)=O)C[C@@H]3O[C@H]1C[C@H](N)[C@H](O)[C@H](C)O1	32*	-15	13	?	?	?
C=CCOC(=O)C(C#N)c1nc2ccccc2nc1N1CCN(Cc2ccccc2)CC1 (configuration not stated)	-6	-1	5	2.8*	?	?
N#CC1=C(SCC(=O)c2cc3ccccc3oc2=O)NC(=O)C(C#N)C12CCCC2 (configuration not stated)	-2	-2	14	1.2	68*	-36
Cn1c(SCCN2CCCCC2)nnc1-c1ccccc1Br	0	0	9	0.98	0	-2
CS(=O)(=O)N(CC(=O)N1CCCCCC1)c1ccc(Br)cc1	0	1	12	0.98	-20	6
C=CCSc1nc(N)c(C(=O)Nc2ccccc2C)cc1C(N)=O	7	4	6	0.94	-20	6
CCOC(=O)N1CCN(C(=O)c2cn(CC)c3cc(N4CCN(C)CC4)c(F)cc3c2=O)CC1	0	8	16	0.99	-11	1
Cc1ccccc1NC(=O)CN1C(=O)COc2ccc(Cl)cc21	2	4	3	1	11	-9
c1ccc(CC2CCN(c3nc4ccccc4n4nnnc34)CC2)cc1	-11	-3	7	1.8	-6	0
COc1ccc(OC)c(NC(=O)[C@H]2CC=CC[C@H]2C(=O)O)c1	3	3	12	0.9	-2	2
CC(=O)Nc1ccccc1O	0	2	6	1.1	-16	0
COc1ccc(CN(Cc2cc3cc4c(cc3[nH]c2=O)OCO4)C(=O)NC2CCCCC2)cc1	3	14	8	1.1	-4	3
COc1cc(NS(=O)(=O)c2ccc(Br)s2)cc(OC)c1	?	-39	3	4.5*	?	?
COc1ccc(-c2cn3cccnc3n2)cc1NC(=O)C1CC1	76*	-4	12	1.1	28	-6
COC(=O)c1ccc(/C(O)=C(\C#N)c2nc3ccccc3s2)cc1	-45	-5	12	2.7*	?	?
CCN1CCN(CCNC(=O)C2CCCN(Cc3nc(-c4cccc(Cl)c4)oc3C)C2)CC1 (configuration not stated)	-1	-1	44*	0.83	?	?
COc1cccc(-c2nc(CS(=O)(=O)CC(=O)NCCC(C)C)c(C)o2)c1	2	34*	3	1	22	0
O=C1NC(Cc2c[nH]c3ccccc23)C(=O)N1CCOc1ccccc1 (configuration not stated)	-5	4	2	1	-4	1
COc1ccc(NC(=O)C2CCCN(S(=O)(=O)c3cccc4cccnc34)C2)c(OC)c1 (configuration not stated)	-3	2	12	1.1	12	-5
O=C(C1=C(O)C(=O)N(CC2CCCO2)C1c1cccnc1)c1ccco1 (configuration not stated)	-6	39*	.	.	.	.
COc1cccc(C2C(C(=O)c3ccc(C)o3)=C(O)C(=O)N2CCCN(C)C)c1 (configuration not stated)	7	6	8	1.1	-4	4
SMILES	FPRL1 binder	FPR binder	LNCaP diff act	Jurkat autofluor	VLA-4 antagonist	VLA-4 agonist
COC(=O)CN1CCN(C(=O)c2ccc(F)cc2)c2ccccc2C1	3	4	.	1	5	0
CC(=O)Nc1cccc(NC(=O)c2sc3ncn(CC(=O)N4CCCCC4)c(=O)c3c2C)c1	0	2	2	1.1	3	-1
Cc1noc(/C=C/c2ccco2)c1S(=O)(=O)N1CCC(C(=O)N2CCc3ccccc3C2)CC1	-6	-4	43*	1.1	12	-8
CN1CCc2nc(SCC(=O)Nc3ccc(F)cc3)c(C#N)cc2C1	3	2	0	0.98	-34	6
COC(=O)Nc1sccc1C(=O)Nc1sccc1C(=O)OC	5	-3	32*	2.2	?	?
O=C1c2ccccc2-c2nc3ncnn3c(-c3ccccc3)c21	2	-2	40*	1.4	15	-9
